Sampled rows, rich in hits. Any-hit rate of the full collection: about 21%.
Pf growth 96h – inhibits malaria parasite growth, 96 h; P. falciparum luciferase reporter growth, 96 h; AID 504834; Potency, µM (doses to about 28.7 µM), without a hit: top-dose activity change, negative = inhibition, actives largely listed as inhibitors; actives 6.9% (n = 320,000); active = well fitted inhibition curve with a large enough effect; inconclusive = small, poorly fitted or top-dose-only effect, or another doubt; inactive = no such curve, though single readings can be large or run the other way; note: potency is the fitted concentration of half-maximal effect; % is set by controls: 0 for no effect and ±100 for the full control effect
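P. falciparum expressing integrated firefly luciferase, in erythrocytes at 2% hematocrit, 0.05% parasitemia, incubated with compounds 96 h at 37 C, 5% CO2. Growth inhibition read as loss of luminescence; two-generation exposure targets delayed-death apicoplast inhibitors.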
NS1 inh – blocks influenza NS1 protein function; Potency, µM (series often up to 46.1 µM), without a hit: at the highest dose activity, positive = more growth; actives 0.4% (n = 270,000); note: potency is the fitted concentration of half-maximal effect; actives are rising curves; nearly all actives have a fitted effect of over 50% in size
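S. cerevisiae expressing influenza A NS1, grown in glucose, washed, then diluted 1:100 into pH 6.0 -URA galactose medium with 23 nl compound. Growth recovery read as OD600; NS1-free strain serves as control.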
Shiga toxin inh – inhibitors of Shiga toxin in Vero cells; Vero cells, Shiga toxin protein synthesis inhibition reporter; inhibition, % at 38.7 µM; actives 9.2% (n = 290,000); in the data active = inhibition mostly above about 28%, no sharp cut-off; inactive = mostly below about 43%; note: 0% is about no effect
SARS PLP yeast – inhibitors of SARS-CoV papain-like protease in yeast | S. cerevisiae expressing SARS-CoV PLpro, growth rescue | Potency, µM (series often up to 32.9 µM), for inactives: at the top dose activity, positive = growth rescue, usual class: activators | actives 0.19% (n = 330,000) | AID 485353; note: potency is the fitted concentration of half-maximal effect; 0% is about no effect; nearly all actives have a fitted effect of over 55% in size
Cycloheximide cs – counter-screen hit for Shiga toxin inhibitors, cycloheximide; AID 2314; max response, %; actives 12% (n = 300,000); cell reporter, cycloheximide protein synthesis inhibition counterscreen; in the data active = max response mostly above about 13%, no sharp cut-off; inactive = mostly below about 14%; note: read at 38.3 µM for the half of the compounds with a filed dose; 0% is about no effect
Pf growth 48h – inhibits P. falciparum growth in the first generation, 48 h; P. falciparum luciferase growth in erythrocytes, 48 h; Potency, µM (highest dose often 28.7 µM), without a hit: at the top dose activity change, negative = inhibition, usual class: inhibitors; AID 504832; actives 5.9% (n = 310,000); active = well fitted inhibition curve with a large enough effect; inconclusive = small, poorly fitted or top-dose-only effect, or another doubt; inactive = no such curve, though single readings can be large or run the other way; note: potency is the fitted concentration of half-maximal effect; % is set by controls: 0 for no effect and ±100 for the full control effect
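Erythrocytes infected with P. falciparum carrying an integrated firefly luciferase reporter (2% hematocrit, 0.1% parasitemia final) were exposed to compounds in RPMI 1640 with 0.5% Albumax at 37 C, 5% CO2. Growth inhibition was scored as reduced luminescence.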
Numbers without * were called inactive; ? = inconclusive; · = no result given; + = active, no number; ! = a repeat was not active. Unless noted, calls come from the whole dose curve.

SMILES	Pf growth 96h	NS1 inh	Shiga toxin inh	SARS PLP yeast	Cycloheximide cs	Pf growth 48h
C=C(C)Cn1c(C)cc(C)c(S(=O)(=O)c2cccc(C)c2)c1=O	-15%	2%	20	0%	-1	-20%
COCCNC(=O)C(c1ccc(C)cc1)N(C(=O)C(=O)NC1CCCC1)c1ccc2c(c1)OCCO2 (configuration not stated)	-28%	1%	23	0%	20	0%
N#CCC(=O)Nc1ccc(C(=O)OCC(=O)Nc2ccc3ccccc3c2)cc1	-14%	·	·	-3%	·	13µM*
COc1ccc(C(=O)CSc2nnc3ccccn23)cc1OC	?	·	45	-3%	22*	13%
CCCN1CCC(=O)N([C@H](CSc2ccc(C)cc2)Cc2ccccc2)CC1	5.9µM*	4%	-6	0%	-4	9.3µM*
Cc1cnc(C(=O)N2CCN(S(=O)(=O)c3ccc4ccccc4c3)CC2)cn1	9.3µM*	-2%	27	14%	5	·
CCCCn1c(SCc2ccc(Cl)cc2)nc2c1c(=O)[nH]c(=O)n2C	2%	-14%	0	-3%	0	6.6µM*
Cc1nn(-c2ccccc2)c(Cl)c1/C=N/NC(=O)c1ccc(NS(=O)(=O)c2cccs2)cc1	-8%	-6%	32	1%	20*	?
C/C(=N/NC(=O)c1sc(=S)n(C)c1C)c1ccccc1	-21%	17%	-7	10%	1	23%
CCOC(=O)N1CCN(C(=O)c2ccc3c(=O)n(CCc4ccccc4)c(=S)[nH]c3c2)CC1	8.3µM*	-16%	-2	-4%	-1	?
CCC(=O)Nc1ccccc1C(=O)OCc1ccc(C(=O)c2ccccc2)cc1	82%	-9%	15	1%	25*	42%
N#CCC(=O)Nc1ccc(C(=O)OCC(=O)NNC(=O)c2cccs2)cc1	32%	·	·	-1%	·	7%
COc1ccc(C(=O)c2oc3ccccc3c2N)cc1	·	-54%	+	-11%	93*	75%
Cc1ccc(S(=O)(=O)N2CC3CCCC2C3)cc1 (configuration not stated)	-33%	-1%	1	-2%	-1	1.7µM*
CCCn1c(=S)[nH]c2cc(C(=O)N3CCN(C4CCCCC4)CC3)ccc2c1=O	10µM*	-9%	-9	1%	10	0%
COc1ccc(-c2csc(N(Cc3ccccc3)C(=O)COc3ccc(Cl)cc3)n2)cc1	?	-8%	-2	0%	-1	1%
CCOC(=O)N1CCC(NC(=O)c2ccc3c(c2)N=C(CC)c2ccccc2S3)CC1	?	12%	7	-11%	7	?
O=C(CCc1nc2ccccc2c(=O)[nH]1)NNC(=O)COc1ccccc1Cl	16%	·	·	1%	·	13%
O=S(=O)(Nc1ccc(Br)cc1)N1CCOCC1	9.3µM*	3%	-1	1%	-1	23%
O=C(Cc1ccccc1)Nc1sc2c(c1C(=O)Nc1ccc(Cl)cc1)CCCC2	·	·	38	·	31*!	·
Cc1ccc(-n2c(N)c(S(=O)(=O)c3ccccc3)c3nc4ccccc4nc32)cc1	?	·	-6	2%	8	0%
CCOC(=O)C1CCN(S(=O)(=O)c2cc(C(=O)N3CCCCC3)ccc2OC)CC1	-27%	1%	-24	?	-2	?
CN(CC(=O)Nc1cccc(Cl)c1)S(=O)(=O)c1ccc2[nH]c(=O)oc2c1	-12%	2%	-6	·	-2	15%
CN(C)c1ccc(-n2cccc2)cc1	-7%	0%	20	0%	16*	5%
CCn1cc(C(=O)N[C@@H](CCSC)C(=O)NCCCO)c(=O)c2cc3c(cc21)OCO3	?	4%	-6	2%	-3	?
SMILES	Pf growth 96h	NS1 inh	Shiga toxin inh	SARS PLP yeast	Cycloheximide cs	Pf growth 48h
Cc1ccc(-c2cc(C)nc3ncnn23)cc1	12µM*	-16%	40	0%	1	·
CCN1C(=O)/C(=C/C2=Cc3ccccc3OC2C)SC1=S (configuration not stated)	20%	-4%	-4	1%	-6	-2%
COc1cc(NC(=O)Cc2ccc(S(=O)(=O)N3CCOCC3)s2)c(OC)cc1Cl	8.3µM*	·	·	-3%	·	?
Cc1c(Cl)cccc1Nc1ncccc1C(=O)O	78%	-21%	20	-11%	-1	35%
CCOc1cc(/C=C/c2ccc3cccc([N+](=O)[O-])c3n2)ccc1OCC(=O)N(C)C	?	·	10	0%	3	?
CN(C(=O)CSc1nnc(C2CC2)n1-c1ccccc1)C1CCS(=O)(=O)C1 (configuration not stated)	?	·	·	7%	·	17%
Cc1cccc(S(=O)(=O)c2c(N)n(-c3ccccc3)c3nc4ccccc4nc23)c1	9.3µM*	19%	1	26%	-3	?
O=C(Nc1ccc(CN2CCCCC2)cc1)c1cc(Br)ccc1Cl	?	2%	6	0%	-1	12µM*
O=C(CSC1=NCCS1)Nc1ccc2ccccc2c1	43%	11%	117*	1%	36*	43%
CN(C)c1ccc(C(C(=O)NC2CCCCC2)N(Cc2ccco2)C(=O)c2snc(C(N)=O)c2N)cc1 (configuration not stated)	-12%	-6%	-4	-16%	5	?
C(=N\Nc1nc2ccccc2[nH]1)/c1c[nH]c2ccccc12	26%	11%	67*	17%	54*	0.66µM*
O=C(Nc1ccc(Cl)cc1Cl)c1ccc(-c2ccccc2)cc1	5%	6%	9	8%	-3	9%
Cc1cc(NC(=O)CSc2nc(C)c(C)c(=O)[nH]2)no1	20%	·	·	-2%	·	-7%
Nc1ccccc1SCC(=O)Nc1ccc2c(c1)OCO2	-7%	-16%	73*	2%	23*	20%
COc1ccc(N2CC(=O)N(c3ccccc3)C2=S)cc1	?	1%	32	18%	27*	21%
CC1CCN(c2c(NCc3ccc(C(=O)NCCc4ccc(Cl)cc4)cc3)c(=O)c2=O)CC1	8.3µM*	-5%	-6	-5%	-1	?
NN1C(=O)/C(=C2/Sc3ccccc3N2CCCS(=O)(=O)O)SC1=S	0%	3%	33	8%	12	9%
COc1cccc(C(=O)C2CCCN(Cc3cn(CC(N)=O)c4ccccc34)C2)c1 (configuration not stated)	5%	-4%	-8	1%	-2	?
CC(=O)c1ccc(Nc2cc(C)nc3ncnn23)cc1	-14%	1%	·	0%	-5	?
Cc1ccc(Cn2nnnc2CN2CCC(NC(=O)C(C)(C)C)CC2)cc1	24%	-6%	-14	1%	9	7%
COc1ccc(C)cc1NC(=O)c1cnc2n(c1=O)CCS2	?	2%	6	5%	10*	27%
O=C(Cc1cccs1)NCc1ccccc1F	·	2%	52*	2%	18*	78%

Source: PubChem
